Experiment [1] is described as follows: NCI Yeast Anticancer Drug Screen. Data for the rad50 strain (AID 155).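 Also: 0% = growth of vehicle-only cultures of the same strain.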 As to conditions: S. cerevisiae rad50 strain growth inhibition; at 50.0 µM; stronger effect = higher value. An outline of the steps:
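Yeast carrying a defined DNA repair defect were exposed to test compounds, and growth was compared with vehicle-treated controls to give percent inhibition.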

Experiment [2] is described as follows: NCI Yeast Anticancer Drug Screen. Data for the mec2-1 strain (AID 157). To be noted: S. cerevisiae mec2-1 strain, at 50.0 µM, stronger effect = higher value. In a few lines: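 Vehicle-treated cultures served as reference for growth inhibition of compound-exposed mec2-1 yeast.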
Experiment [3] is described as follows: NCI Yeast Anticancer Drug Screen. Data for the sgs1 mgt1 strain (AID 161).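 Also: 0% = growth of cultures given vehicle only.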 As to conditions: S. cerevisiae sgs1 mgt1 strain, at 50.0 µM, stronger effect = higher value. An outline of the steps: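 Read-out: growth inhibition vs vehicle controls. Cells: mutant yeast strain deficient in DNA damage repair.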
Experiment [4] in a line: NCI Yeast Anticancer Drug Screen. Data for the cln2 rad14 strain (AID 165).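 Also: 0% = growth equal to vehicle treated cultures.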 As to conditions: S. cerevisiae cln2 rad14 strain, at 50.0 µM, stronger effect = higher value. In a few lines:
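Each compound was tested on cln2 rad14 yeast. Inhibition of growth was calculated against vehicle-exposed controls.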

Experiment [5] in a line: NCI Yeast Anticancer Drug Screen. Data for the bub3 strain (AID 167). As to conditions: S. cerevisiae bub3 mutant strain, at 50.0 µM, stronger effect = higher value. In a few lines:
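Compounds were applied to a genetically altered yeast strain carrying a cell-cycle control defect. Growth inhibition was scored against vehicle-treated controls.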

Experiment [6] in a line: NCI Yeast Anticancer Drug Screen. Data for the mlh1 rad18 strain (AID 175). As to conditions: S. cerevisiae mlh1 rad18 strain growth inhibition; at 50.0 µM; stronger effect = higher value. An outline of the steps:
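Vehicle-treated cultures served as the reference for growth inhibition in a yeast strain carrying DNA damage repair alterations exposed to each compound.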

About 79,000 compounds went through this panel and 15% of them were active in at least one assay; those are over-represented in the sample as a whole. A number with no mark means an inactive call. Calls of active or inactive are those of the source. Rule as the data show it: active = growth inhibition above about 70%; inactive = the rest. Where a SMILES comes first, the peptide text is derived from it. [ ]: non-standard residue; d: D form. The star is where a group is joined. Phe(4-NO2) = N[CH](Cc1ccc([N+](=O)[O-])cc1)C(=O)O; Boc = CC(C)(C)OC(=O)*; OtBu = CC(C)(C)O*

Take `CC1[C@@H]2CC=C3[C@H]4CCC5Cc6nc7c(nc6C[C@@]5(C)C4CC(=O)[C@]32CO[C@]12OC(C)(C)CC2O)CC1CC[C@@H]2C3=C[C@H]4O[C@@]5(O[C@@](C)(CO)C[C@@H]5O)C(C)[C@@]4(O)[C@]3(C)[C@@H](O)CC2[C@]1(C)C7` (stereo not given in full): the growth inhibition in experiment [1] is 37.5%; in experiment [2], 40.9%; in experiment [3], 90.7% (active); in experiment [4] it was 57.2%; in experiment [5] it was 47%; in experiment [6] it was 40.1%.
Consider `CS(=O)(=O)OCCN1C(=O)CNC1=O`, for which the growth inhibition in experiment [1] was 4.6%; in experiment [2] it was 8.35%; in experiment [3] it was -9.45%; in experiment [4], -27.8%; in experiment [5], 9.55%; in experiment [6] it was -2.7%.
`CCCCCCCCCCC/C=N\[N+](C)(C)C`: the growth inhibition in experiment [1] is 98.3% (active); in experiment [2], 99.3% (active); in experiment [3], 98.7% (active); in experiment [4], 96.8% (active); in experiment [5], 98.8% (active); in experiment [6], 98.2% (active).
Turning to `Cc1csc2nc(-c3ccco3)nn12`, the growth inhibition is -3.2% in experiment [1]; -23.9% in experiment [2]; 4.55% in experiment [3]; 15.9% in experiment [4]; -13.3% in experiment [5]; 4.35% in experiment [6].
`CC(=O)NC(CCC(=O)OC(C)(C)C)C(=O)NC(CCC(=O)OC(C)(C)C)C(=O)NC(Cc1ccc([N+](=O)[O-])cc1)C(=O)NC(CCCCNC(=O)OC(C)(C)C)C(=O)NC(CCCCNC(=O)OC(C)(C)C)C(=O)NCC(=O)O` (stereo not given) (Ac-E(OtBu)E(OtBu)[Phe(4-NO2)]K(Boc)K(Boc)G-OH; configuration not given here): the growth inhibition was -31.4% in experiment [1]; -19.4% in experiment [2]; -22.6% in experiment [3]; 13.4% in experiment [4]; -8.2% in experiment [5]; -27.3% in experiment [6].
On to `CC(C)CNN(CC(C)C)C(N)=O`, for which the growth inhibition in experiment [1] is -32.7%; in experiment [2] it was -25%; in experiment [3] it was -19.8%; in experiment [4] it was -24.7%; in experiment [5] it was -25.6%; in experiment [6] it was -20.1%.
Take `COc1ccc2c(c1)CC1c3[nH]c4ccccc4c3CCN1C2` (stereo not given): the growth inhibition is 52.7% in experiment [1]; 35.5% in experiment [2]; 52.9% in experiment [3]; 32.5% in experiment [4]; 19.1% in experiment [5]; 79% (active) in experiment [6].
As for `CCCCCCCCCc1ccc(COCCCC)cc1`, the growth inhibition in experiment [1] was 21.9%; in experiment [2] it was 55.1%; in experiment [3], 56.1%; in experiment [4], 50.1%; in experiment [5], 49.5%; in experiment [6] it was 48.8%.
`O=C(CCC(=O)OCCCl)OCCCl`: the growth inhibition in experiment [1] is -3.4%; in experiment [2], -18.9%; in experiment [3], -5.6%; in experiment [4], -7.75%; in experiment [5], 9.05%; in experiment [6], -7.45%.
Consider `c1ccc(CNCc2ccccc2)cc1`, for which the growth inhibition in experiment [1] was -2.65%; in experiment [2], 3.8%; in experiment [3] it was -37.8%; in experiment [4], -35.1%; in experiment [5], 18.6%; in experiment [6], 1.05%.
Take `Cc1c(O)nc(N)[nH]c1=O`: the growth inhibition is 2.65% in experiment [1]; -24% in experiment [2]; -22.6% in experiment [3]; 1.7% in experiment [4]; -13.3% in experiment [5]; -7.2% in experiment [6].
As to `CC(C)c1cccc(C(C)C)c1NC1=CC(=O)C(=O)c2ccccc21`, the growth inhibition in experiment [1] was -7.25%; in experiment [2], 14.4%; in experiment [3], -16.8%; in experiment [4], -0.2%; in experiment [5], 4.85%; in experiment [6] it was -7.85%.
As for `CN(C)/N=C\c1ccc(C(=O)O)cc1`, the growth inhibition in experiment [1] is -4.35%; in experiment [2], 25.6%; in experiment [3] it was 8.5%; in experiment [4] it was -11.9%; in experiment [5], 28.3%; in experiment [6], 22.9%.
Regarding `Cc1cc(Cl)c2c(c1)C(=O)C(C)C2.[Cu+2]` (stereo not given), the growth inhibition was -13.1% in experiment [1]; -10.2% in experiment [2]; -18.8% in experiment [3]; -26.4% in experiment [4]; -6.65% in experiment [5]; -6.2% in experiment [6].
Regarding `CN(C)c1ncnc2cn[nH]c12`, the growth inhibition is 3.6% in experiment [1]; -5.75% in experiment [2]; 0.25% in experiment [3]; 5.7% in experiment [4]; 17.4% in experiment [5]; 0.6% in experiment [6].
For the compound `CC1OC(OCC2OC(Oc3ccc4c(=O)c(-c5ccc6c(c5)OCO6)coc4c3)C(O)C(O)C2O)C(O)C(O)C1O` (stereo not given), the growth inhibition in experiment [1] is 15.1%; in experiment [2] it was 3.15%; in experiment [3], 12.6%; in experiment [4], 28.1%; in experiment [5] it was 20.4%; in experiment [6], 8.85%.
On to `CC1=CC(=O)/C(=C\c2ccc3c(c2)OCO3)C(C)(C)C1`, for which the growth inhibition in experiment [1] was -23.1%; in experiment [2], -8.45%; in experiment [3], 4.5%; in experiment [4], -19.4%; in experiment [5] it was 52.3%; in experiment [6], -1.5%.
With `COC1(OC)CC2C(=O)N(Cc3ccccc3)C1C=C2S(=O)(=O)c1ccccc1` (stereo not given), the growth inhibition in experiment [1] was 2.5%; in experiment [2], 9.65%; in experiment [3], -18.2%; in experiment [4], -47.5%; in experiment [5], 1.55%; in experiment [6] it was 8.25%.
As to `CCN(C)c1ccccc1`, the growth inhibition was -5.8% in experiment [1]; -27.8% in experiment [2]; -3.2% in experiment [3]; -31.9% in experiment [4]; -6.6% in experiment [5]; 11.2% in experiment [6].
With `Cc1ccc(N=Nc2c(C)nn(-c3ccccc3)c2C)c(Br)c1`, the growth inhibition in experiment [1] is 26.6%; in experiment [2], 10.8%; in experiment [3] it was 47.5%; in experiment [4], 4.1%; in experiment [5] it was 18.9%; in experiment [6], 38.6%.

For the origin of these results see PubChem BioAssay (NCI).
